In PubChem BioAssay AID651650 (Sanford-Burnham Center for Chemical Genomics, 2012):

The molecules below were run against Neuropilin-1 (Homo sapiens) (UniProt O14786) (assay: NRP-1 b1b2 CendR peptide binding inhibitors, dose response, biochemical, FP and AlphaScreen panel (AID 651650)). Details: NRP-1 b1b2 / RPARPAR peptide binding, FP or AlphaScreen; run 1, at 100 µM (top of the series).
Chain of Neuropilin-1 (Homo sapiens) (O14786 whole entry, looked up): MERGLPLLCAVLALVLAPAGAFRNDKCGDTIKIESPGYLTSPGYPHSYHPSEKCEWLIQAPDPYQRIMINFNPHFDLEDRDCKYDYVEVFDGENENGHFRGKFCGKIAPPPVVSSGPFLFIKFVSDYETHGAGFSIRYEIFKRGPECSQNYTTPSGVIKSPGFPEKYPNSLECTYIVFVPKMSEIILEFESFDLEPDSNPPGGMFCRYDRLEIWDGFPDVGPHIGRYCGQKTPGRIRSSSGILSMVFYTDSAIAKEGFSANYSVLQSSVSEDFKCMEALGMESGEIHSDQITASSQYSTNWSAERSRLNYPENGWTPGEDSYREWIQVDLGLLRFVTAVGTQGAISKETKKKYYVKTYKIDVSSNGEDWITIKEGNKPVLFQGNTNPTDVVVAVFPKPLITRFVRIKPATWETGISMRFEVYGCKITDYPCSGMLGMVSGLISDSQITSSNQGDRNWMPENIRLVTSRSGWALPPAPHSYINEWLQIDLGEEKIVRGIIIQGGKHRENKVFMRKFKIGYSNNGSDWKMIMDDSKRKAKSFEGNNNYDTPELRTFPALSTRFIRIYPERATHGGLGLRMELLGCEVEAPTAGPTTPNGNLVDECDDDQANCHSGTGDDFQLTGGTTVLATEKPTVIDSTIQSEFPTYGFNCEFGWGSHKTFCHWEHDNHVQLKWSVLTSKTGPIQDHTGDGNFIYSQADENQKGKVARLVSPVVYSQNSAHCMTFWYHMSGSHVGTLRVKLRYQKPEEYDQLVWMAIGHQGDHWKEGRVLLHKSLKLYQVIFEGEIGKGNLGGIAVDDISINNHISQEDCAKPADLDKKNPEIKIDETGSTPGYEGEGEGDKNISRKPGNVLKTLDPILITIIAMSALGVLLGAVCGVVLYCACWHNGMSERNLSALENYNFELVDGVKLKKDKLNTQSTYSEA

Compound	inhibition [%]
COc1ccc([C@H]2/C=C\CN(S(C)(=O)=O)[C@@H](C)C(=O)N2Cc2ccc(F)cc2)cc1	28.8
CCCN(C(=O)Cn1c(C(F)(F)F)nc2ccccc21)C1CCS(=O)(=O)C1 (stereo not drawn)	60.7
CCOc1ccc(-n2c(Cc3cc(=O)[nH]c(=O)[nH]3)nnc2SC(C)C)cc1	59.6
COC(=O)n1c(=O)oc2ccccc21	50
COc1ccc(/C=N/NC(=O)c2ccccc2Cl)cc1CSc1nc2ccccc2s1	28.7
CCCn1c(C)cc(C(=O)CSc2nc3nc(C)cc(C)n3n2)c1C	5.46
c1ccc2c(c1)CCCN2Cc1nnnn1CC1CCCO1 (stereo not drawn)	48.9
O=c1ccsn1Cc1ccccc1	11.6
CC(Nc1nc(-c2ccc(F)cc2)cs1)c1nc2cc(C(F)(F)F)ccc2n1CCOCCO (stereo not drawn)	43.3
CC(=O)Nc1cccc(-c2csc(NCc3ccccc3)n2)c1	26.4
CN(Cc1cnn(C)c1)C(=O)c1cc2ccccc2oc1=O	29.1
NC(=O)C1CCN(c2nc(-c3ccc4occc(=O)c4c3)cs2)CC1	53.3
COc1ccc(CCNC(=O)c2ccc(Cl)c(S(=O)(=O)N(C)c3ccccc3)c2)cc1	-7.22
CCOC(=O)C1(Cc2cccc(F)c2)CCN(Cc2ccon2)CC1	61.1
COc1ccc(S(=O)(=O)N2CCCCC2)cc1NC(=O)c1c(F)cccc1Cl	37.3
CC(C)C[C@@H](COc1ccccc1)N1CCN(CCc2ccccc2)CCC1=O	46.6
CCOc1ccc(N2C(=O)CC(N3CCN(c4ccc(Cl)cc4)CC3)C2=O)cc1 (stereo not drawn)	86.2
NC(=O)C1=C[C@H](c2ccc(Br)cc2)C[C@H](OCc2ccc(CO)cc2)O1	36.9
